# From PMC5540273 (PLoS ONE, 2017)
# Like-named read-outs stand apart in the source and are kept apart here.
# Columns and labels:
# Conditions in all cases: n = 1
# [1] = tested on: T1, DRAK1
# T1 construct: gene STK17A
# [2] = tested on: T2, DRAK2
# T2 construct: gene STK17B
# [3] = tested on: DYRK1A
# [4] = tested on: DYRK1B
# [5] = tested on: DYRK2
# [6] = tested on: EGFR
# [7] = tested on: EIF2AK1
# [8] = tested on: EPHA1
# [9] = tested on: EPHA2
# [10] = tested on: EPHA3
# [11] = concentration: 1 μM, replicates: in singlicate
# 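Further: KINOMEscan kinase panel screen.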
SMILES,"%Inh [1, 11] [%]","%Inh [2, 11] [%]","%Inh [3, 11] [%]","%Inh [4, 11] [%]","%Inh [5, 11] [%]","%Inh [6, 11] [%]","%Inh [7, 11] [%]","%Inh [8, 11] [%]","%Inh [9, 11] [%]","%Inh [10, 11] [%]",%Inh ([1]; 1 µM) [%],%Inh ([2]; 1 µM) [%],%Inh ([3]; 1 µM) [%],%Inh ([4]; 1 µM) [%],%Inh ([5]; 1 µM) [%],%Inh ([6]; 1 µM) [%],%Inh ([7]; 1 µM) [%],%Inh ([8]; 1 µM) [%],%Inh ([9]; 1 µM) [%],%Inh ([10]; 1 µM) [%]
COc1ccc2nc(-c3cccc(C)n3)nc(Nc3ccncc3)c2c1 [GSK204919],0,0,24,0,0,20,0,0,20,0,–,–,–,–,–,–,–,–,–,–
COc1cccc(-c2cc(-c3c[nH]nc3-c3ccccn3)ccn2)c1 [GW680338],0,2,13,14,1,31,2,0,0,11,–,–,–,–,–,–,–,–,–,–
Cn1ccc2ncnc(Oc3cccc(C(=O)Nc4ccccc4)c3)c21,0,12,2,24,0,0,18,0,0,0,–,–,–,–,–,–,–,–,–,–
COc1cccc(NC(=O)NC2CCN(c3ccnc(Nc4ccc(F)cc4)n3)C2)c1 (centres unmarked) [GSK1379721],0,0,0,30,26,17,0,12,0,0,–,–,–,–,–,–,–,–,–,–
C[C@@H]1CCCCN1c1cc(-c2ccc3c(N)n[nH]c3c2)nc(N)n1 [GSK2258759],96,0,0,0,10,18,0,8,0,7,–,–,–,–,–,–,–,–,–,–
CC1=C(C(=O)Nc2cc3cn[nH]c3cc2F)C(c2ccc(C(F)(F)F)cc2)CC(=O)N1 (centres unmarked) [GSK429286],0,12,21,0,0,33,0,22,14,0,–,–,–,–,–,–,–,–,–,–
O=C(Nc1n[nH]c2nc(-c3nccs3)c(Br)cc12)C1CCCC1 [SB-742609],4,0,16,15,35,32,0,17,9,0,–,–,–,–,–,–,–,–,–,–
CCn1c(-c2cccnc2O)nc2cnccc21 [SB-736715],0,0,0,54,0,7,0,0,0,0,–,–,–,–,–,–,–,–,–,–
CCCc1ccc(S(=O)(=O)NC2CCN(c3ccnc(Nc4ccc(F)cc4)n3)C2)cc1 (centres unmarked) [GSK1379715],0,0,23,0,0,0,12,8,12,0,–,–,–,–,–,–,–,–,–,–
CN(C)CCN(C)C(=O)c1cc(-c2ccncc2)c(-c2ccc(Cl)c(O)c2)o1.Cl.Cl [SB-710397],23,0,9,0,0,30,0,45,5,0,–,–,–,–,–,–,–,–,–,–
Cc1ccccc1-n1cnc2c(N)ncnc21 [SKF-97510],0,47,0,0,0,0,0,0,0,0,–,–,–,–,–,–,–,–,–,–
Cc1cccc(-c2nc(C)cc(Nc3ccncc3)n2)n1 [GSK257997],12,0,6,13,14,30,0,0,9,0,–,–,–,–,–,–,–,–,–,–
COc1cc2ncnc(Nc3ccc4nc(-c5ccccc5)[nH]c4c3)c2cc1OC.Cl [GW282450],0,0,13,0,19,59,6,10,0,31,–,–,–,–,–,–,–,–,–,–
Cc1cc(-c2ccc3c(c2)CC[C@@H](N[C@@H](C)c2ccccc2)C3)cnc1N.Cl [GW412617],0,11,19,17,0,31,0,14,14,0,–,–,–,–,–,–,–,–,–,–
O=S(=O)(c1ccc(-c2ccnc3[nH]ccc23)cc1)N1CCCC1 [GSK846226],73,0,21,11,35,33,0,5,0,11,–,–,–,–,–,–,–,–,–,–
Cl.Oc1ccc(-c2nc(-c3ccccc3)[nH]c2-c2ccncc2)cc1 [SB-428218],0,0,17,0,0,31,5,55,1,0,–,–,–,–,–,–,–,–,–,–
Cc1cccc(-c2nc(Nc3ccc4[nH]ncc4c3)c3ccccc3n2)n1 [GW857175],13,10,24,11,40,0,5,12,1,0,–,–,–,–,–,–,–,–,–,–
Nc1nc(-c2nccs2)c(-c2ccnc3ccccc23)s1 [GW693542],9,0,20,25,7,26,3,5,3,0,–,–,–,–,–,–,–,–,–,–

SMILES,"%Inh [1, 11] [%]","%Inh [2, 11] [%]","%Inh [3, 11] [%]","%Inh [4, 11] [%]","%Inh [5, 11] [%]","%Inh [6, 11] [%]","%Inh [7, 11] [%]","%Inh [8, 11] [%]","%Inh [9, 11] [%]","%Inh [10, 11] [%]",%Inh ([1]; 1 µM) [%],%Inh ([2]; 1 µM) [%],%Inh ([3]; 1 µM) [%],%Inh ([4]; 1 µM) [%],%Inh ([5]; 1 µM) [%],%Inh ([6]; 1 µM) [%],%Inh ([7]; 1 µM) [%],%Inh ([8]; 1 µM) [%],%Inh ([9]; 1 µM) [%],%Inh ([10]; 1 µM) [%]
Cc1cccc(-c2nc(-c3ccc(S(C)(=O)=O)cc3)sc2-c2ccnc(NCCc3ccccc3)c2)c1,0,10,0,51,0,0,1,0,0,9,–,–,–,–,–,–,–,–,–,–
Cl.c1ccc(-c2n[nH]cc2-c2ccnc(-c3ccc(CN4CCOCC4)cc3)c2)nc1 [GW776245],0,20,0,0,0,34,0,7,6,1,–,–,–,–,–,–,–,–,–,–
CC(C)(C)c1ccc(C(=O)Nc2cn3cc(Cl)ccc3n2)cc1,5,20,47,65,0,0,0,0,0,65,–,–,–,–,–,–,–,–,–,–
Cc1cccc(-c2nc(Nc3ccncc3)c3ccccc3n2)n1 [GW855857],2,7,0,27,0,6,0,23,18,0,–,–,–,–,–,–,–,–,–,–
Fc1cc(Cl)ccc1Nc1ccnc2cc(I)ccc12 [GW551191],0,0,33,60,4,21,0,71,26,0,–,–,–,–,–,–,–,–,–,–
CC(C)(C)c1ccc(C(=O)Nc2cn3cc(-c4cccnc4)ccc3n2)cc1,10,5,42,65,51,17,3,12,12,9,–,–,–,–,–,–,–,–,–,–
COc1ccc(Nc2nccc(-c3cccc(NC(=O)c4cc5cc(F)ccc5[nH]4)c3)n2)cc1 [GSK1229782],24,0,5,25,12,22,10,56,9,35,–,–,–,–,–,–,–,–,–,–
COC(=O)c1c(-c2ccccc2)c2cc(OC)ccc2c(=O)n1Cc1ccccc1,0,22,0,12,0,0,5,0,3,9,–,–,–,–,–,–,–,–,–,–
O=c1cc(N2CCOCC2)nc2n(Cc3cccc(Cl)c3Cl)ccn12 [GSK2286295],0,0,14,30,21,20,0,0,4,18,–,–,–,–,–,–,–,–,–,–
CN1C(=O)C(Nc2ccc(Cl)c(C(=O)O)c2)=C(c2ccc(Cl)cc2)C1=O [SB-404290],0,0,2,0,0,0,0,5,0,18,–,–,–,–,–,–,–,–,–,–
COc1cc(Nc2nccc(N3CCC(NC(=O)Nc4cc(C)ccc4C)C3)n2)cc(OC)c1OC (centres unmarked) [GSK1379762],0,0,25,16,19,63,0,22,8,0,–,–,–,–,–,–,–,–,–,–
Cc1ccc(NC(=O)Nc2cccc(C(F)(F)F)c2)cc1 [GSK955403],–,–,–,–,–,–,–,–,–,–,15,0,0,0,0,0,0,17,0,0
COc1ccccc1CNC(=O)c1cc(C(=O)c2ccccc2C)c[nH]1 [GSK364507],1,12,17,19,0,36,0,25,13,0,–,–,–,–,–,–,–,–,–,–
Cc1cccc(-c2nc(Nc3cccc(C(N)=O)c3)c3ccccc3n2)n1 [GW876019],8,28,6,65,34,15,0,57,32,0,–,–,–,–,–,–,–,–,–,–
Cc1ccc(NC(=O)Nc2cc(C(C)(C)C)nn2-c2ccccc2)cc1 [GSK1014915],0,1,33,11,3,38,0,7,7,0,–,–,–,–,–,–,–,–,–,–
COc1cc2ncn(-c3cc(OCC4CCCO4)c(C(N)=O)s3)c2cc1OC (centres unmarked) [GSK204607],0,0,0,0,14,20,0,3,10,16,–,–,–,–,–,–,–,–,–,–
Cc1ccc(C(=O)Nc2ccc(Nc3ccnc4cc(-c5ccccn5)ccc34)cc2O)cc1.Cl [GW440146],0,11,18,0,0,32,0,4,0,0,–,–,–,–,–,–,–,–,–,–
